From PubChem BioAssay (Tox21)
Records with an inconclusive call do not appear. Active and inactive are the calls of the source. Unless noted, the call rests on the fitted dose curve; in most records, active means well fitted curve in the direction sought with a large enough effect in the repeat runs; inconclusive means weak or mixed curves; inactive means no such curve, though single readings can be large; an effect the other way counts as inactive or inconclusive.

Columns and labels:
[1] = qHTS assay to identify small molecule antagonists of the progesterone receptor (PR) signaling pathway - cell viability counter screen (AID 1346798); further: series mostly up to about 92 µM; nearly all actives have a fitted effect of over 50% in size
Summary of the method: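 Counter screen for cytotoxicity: viability of PR-UAS-bla HEK293T cells was measured with CellTiter-Glo luminescence following 16 hr compound exposure in the presence of R5020.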

[2] = qHTS assay to identify small molecule agonists of the progesterone receptor (PR) signaling pathway - cell viability counter screen (AID 1346799; calls by dose curve; further: nearly all actives have a fitted effect of over 45% in size)
Summary of the method: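 Cells (PR-UAS-bla HEK293T) are plated at 3,000/well in 2% charcoal-stripped FBS medium, rested 6 hr, dosed and incubated 16 hr at 37C. CellTiter-Glo is then added and luminescence measured after 30 min at room temperature.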

[3] = qHTS assay to identify small molecule antagonists of the TGF-beta/Smad signaling pathway - cell viability counter screen (AID 1346824); further: nearly all actives have a fitted effect of over 50% in size
Summary of the method: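 SBE-bla HEK 293T cells, incubated overnight, then compound plus 0.25 ng/mL TGF-beta1 (stock added) for 5 hr at 37 C. Viability was read in the same wells by CellTiter-Glo luminescence after 30 min at room temperature.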

[4] = qHTS assay to identify small molecule agonists of the TGF-beta/Smad signaling pathway - cell viability counter screen (AID 1346829); further: top concentration of the series differs between compounds; nearly all actives have a fitted effect of over 45% in size
Summary of the method: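 Cytotoxicity counter screen: CellTiter-Glo luminescence (30 min, room temperature) measured in the SBE-bla HEK 293T reporter wells after 5 hr compound treatment at 37 C and the 2 hr substrate step.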

[5] = qHTS assay to identify small molecule agonists of the TGF-beta/Smad signaling pathway (AID 1346859; active means well fitted activation curve with a large enough effect in the signal ratio in the repeat runs, not every such curve was filed as active; the % refers to the signal ratio; further: series mostly up to about 77 µM)
Summary of the method: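 Reporter line: HEK 293T with stably integrated SBE-controlled beta-lactamase. Compound exposure lasts 5 hr at 37 C and 5% CO2; substrate loading follows for 2 hr at room temperature, with emission read at 460 and 530 nm.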

[6] = biological target: Thyrotropin-releasing hormone receptor (Homo sapiens) (UniProt P34981); assay: qHTS assay to identify small molecule antagonists of the thyrotropin-releasing hormone receptor (TRHR) signaling pathway (AID 1346877; active means well fitted inhibition curve with a large enough effect in the repeat runs, not every such curve was filed as active; further: series mostly up to about 51 µM)
Sequence of Thyrotropin-releasing hormone receptor (Homo sapiens) (P34981 whole entry, looked up): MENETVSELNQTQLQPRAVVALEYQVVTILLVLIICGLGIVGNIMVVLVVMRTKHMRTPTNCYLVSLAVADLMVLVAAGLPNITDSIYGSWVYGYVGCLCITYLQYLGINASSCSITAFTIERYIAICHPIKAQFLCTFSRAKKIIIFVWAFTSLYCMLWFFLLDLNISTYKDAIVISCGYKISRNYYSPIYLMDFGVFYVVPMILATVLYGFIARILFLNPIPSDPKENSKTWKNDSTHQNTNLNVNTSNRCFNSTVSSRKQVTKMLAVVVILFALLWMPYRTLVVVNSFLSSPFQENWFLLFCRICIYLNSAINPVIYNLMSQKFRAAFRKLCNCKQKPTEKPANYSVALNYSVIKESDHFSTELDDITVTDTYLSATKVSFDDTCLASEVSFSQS
Summary of the method: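 In this cell-based calcium flux format, HEK293 cells expressing TRHR received test compound for 5 min before the agonist TRH (1 nM final). Dye loading lasted 2 h at 37 °C.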

[7] = biological target: Thyrotropin-releasing hormone receptor (Homo sapiens) (UniProt P34981); assay: qHTS assay to identify small molecule agonists of the thyrotropin-releasing hormone receptor (TRHR) signaling pathway (AID 1346891; calls by dose curve; further: series mostly up to about 58 µM)
Summary of the method: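 Cells: TRHR-Hek293, seeded and incubated 18 h. Dye loading: 2 h at 37 °C. Compound added from DMSO stock by pin tool. Read-out: kinetic calcium fluorescence over 3 min.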

[8] = Human pregnane X receptor (PXR) small molecule agonists, qHTS cell viability counter screen (AID 1346977); further: nearly all actives have a fitted effect of over 50% in size
Summary of the method: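 Cytotoxicity counter screen run in the same wells as the PXR luciferase assay, using PXR-Luc HepG2 cells in charcoal-stripped serum medium. Viability: CellTiter-Fluor fluorescence after 24hr compound treatment.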

[9] = Caspase-3/7 induction in HepG2 cells by small molecules, qHTS assay (AID 1346978); further: nearly all actives have a fitted effect of over 15% in size
Summary of the method: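 Wild-type HepG2 cells, 2,000/well, settled 5 hr at 37 C and 5% CO2, then compound-treated for 17 hr; caspase-3/7 activity read by luminescent Caspase-Glo 3/7 after 30 min at room temperature.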

[10] = Caspase-3/7 induction in CHO-K1 cells by small molecules, qHTS assay (AID 1346980); further: nearly all actives have a fitted effect of over 15% in size
Summary of the method: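 Wild-type CHO-K1 cells exposed to compounds for 17hr at 37 C, 5% CO2. Caspase-3/7 activity then measured by Caspase-Glo 3/7 luminescence after 30min at room temperature.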

[11] = Caspase-3/7 induction in HepG2 cells by small molecules, qHTS cell viability counter screen (AID 1346981); further: series mostly up to about 92 µM; nearly all actives have a fitted effect of over 30% in size
Summary of the method: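 Counter screen for cytotoxicity: HepG2 exposed 16 hr to compounds, then CellTiter-Fluor viability signal (fluorescence, 1 hr reagent incubation).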

[12] = biological target: Nuclear receptor subfamily 1 group I member 2 (Homo sapiens) (UniProt O75469); assay: Human pregnane X receptor (PXR) small molecule agonists, qHTS assay (AID 1346982); further: nearly all actives have a fitted effect of over 35% in size; further: potency means the concentration at half of the fitted maximal effect
Sequence of Nuclear receptor subfamily 1 group I member 2 (Homo sapiens) (O75469 whole entry, looked up): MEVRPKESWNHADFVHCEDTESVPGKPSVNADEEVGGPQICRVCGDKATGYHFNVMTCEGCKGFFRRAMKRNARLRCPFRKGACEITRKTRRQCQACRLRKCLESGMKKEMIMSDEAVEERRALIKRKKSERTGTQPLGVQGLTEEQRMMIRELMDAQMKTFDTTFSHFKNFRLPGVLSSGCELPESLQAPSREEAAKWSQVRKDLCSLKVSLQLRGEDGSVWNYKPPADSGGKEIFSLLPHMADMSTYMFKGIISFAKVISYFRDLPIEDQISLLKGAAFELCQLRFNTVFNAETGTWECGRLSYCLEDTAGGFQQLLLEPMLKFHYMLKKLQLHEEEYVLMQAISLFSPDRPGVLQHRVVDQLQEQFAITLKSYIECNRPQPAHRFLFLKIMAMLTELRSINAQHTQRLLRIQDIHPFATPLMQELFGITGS
Summary of the method: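 Luminescence (ONE-Glo, 30 min RT) after 24 hr compound exposure of PXR-Luc HepG2 cells; cells rested 5 hr post-plating in 5% charcoal-stripped FBS medium.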

[13] = biological target: Cytochrome P450 2D6 (Homo sapiens) (UniProt P10635); assay: Cytochrome P450 Family 2 Subfamily D Member 6 (CYP2D6) small molecule antagonists: luciferase reporter qHTS assay (AID 1671196); further: nearly all actives have a fitted effect of over 50% in size; further: potency means the concentration at half of the fitted maximal effect
Sequence of Cytochrome P450 2D6 (Homo sapiens) (P10635 whole entry, looked up): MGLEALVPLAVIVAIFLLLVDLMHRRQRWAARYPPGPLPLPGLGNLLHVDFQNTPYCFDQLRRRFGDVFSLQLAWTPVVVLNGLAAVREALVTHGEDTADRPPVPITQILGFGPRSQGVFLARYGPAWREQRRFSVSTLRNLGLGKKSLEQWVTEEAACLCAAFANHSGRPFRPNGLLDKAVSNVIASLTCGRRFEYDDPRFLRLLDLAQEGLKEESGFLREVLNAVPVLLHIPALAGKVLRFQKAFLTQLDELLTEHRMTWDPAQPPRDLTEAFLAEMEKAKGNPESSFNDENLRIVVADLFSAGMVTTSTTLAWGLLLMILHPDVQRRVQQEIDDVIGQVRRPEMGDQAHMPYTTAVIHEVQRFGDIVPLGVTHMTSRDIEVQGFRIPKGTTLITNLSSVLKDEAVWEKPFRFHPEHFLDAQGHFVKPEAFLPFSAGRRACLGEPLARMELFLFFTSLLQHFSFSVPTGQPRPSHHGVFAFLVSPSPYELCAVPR
Summary of the method: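 Inhibition of CYP2D6 was gauged by loss of luminescence, since light produced tracks the luciferin generated from a proluciferin substrate. A 10 min room-temperature preincubation preceded 1 h NADPH-supported turnover.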

[14] = biological target: Cytochrome P450 2C19 (Homo sapiens) (UniProt P33261); assay: Cytochrome P450 Family 2 Subfamily C Member 19 (CYP2C19) small molecule antagonists: luciferase reporter qHTS assay (AID 1671197); further: nearly all actives have a fitted effect of over 65% in size; further: potency means the concentration at half of the fitted maximal effect
Sequence of Cytochrome P450 2C19 (Homo sapiens) (P33261 whole entry, looked up): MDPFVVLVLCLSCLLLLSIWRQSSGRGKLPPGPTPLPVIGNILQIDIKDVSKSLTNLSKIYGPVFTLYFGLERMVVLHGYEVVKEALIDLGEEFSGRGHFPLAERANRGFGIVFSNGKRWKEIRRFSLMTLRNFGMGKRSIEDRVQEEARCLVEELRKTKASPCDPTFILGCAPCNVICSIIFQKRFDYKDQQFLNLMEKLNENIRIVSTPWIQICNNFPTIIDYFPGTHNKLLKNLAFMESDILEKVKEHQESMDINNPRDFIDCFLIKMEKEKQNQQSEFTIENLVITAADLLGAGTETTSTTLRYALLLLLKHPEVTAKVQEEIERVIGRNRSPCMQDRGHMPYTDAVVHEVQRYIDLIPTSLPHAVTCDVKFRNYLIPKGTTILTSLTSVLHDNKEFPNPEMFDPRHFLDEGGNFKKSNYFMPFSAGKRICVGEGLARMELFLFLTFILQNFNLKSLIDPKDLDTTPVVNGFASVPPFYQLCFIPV
Summary of the method: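 Luminescent readout of CYP2C19 activity: luciferin product detected 20 min after adding detection reagent. Before that, compound and enzyme-substrate mix preincubated 10 min at room temperature; NADPH-regenerating system started a 1 h, 37C reaction. Ketoconazole as positive control.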

[15] = biological target: Cytochrome P450 2C9 (Homo sapiens) (UniProt P11712); assay: Cytochrome P450 Family 2 Subfamily C Member 9 (CYP2C9) small molecule antagonists: luciferase reporter qHTS assay (AID 1671198); further: nearly all actives have a fitted effect of over 50% in size; further: potency means the concentration at half of the fitted maximal effect
Sequence of Cytochrome P450 2C9 (Homo sapiens) (P11712 whole entry, looked up): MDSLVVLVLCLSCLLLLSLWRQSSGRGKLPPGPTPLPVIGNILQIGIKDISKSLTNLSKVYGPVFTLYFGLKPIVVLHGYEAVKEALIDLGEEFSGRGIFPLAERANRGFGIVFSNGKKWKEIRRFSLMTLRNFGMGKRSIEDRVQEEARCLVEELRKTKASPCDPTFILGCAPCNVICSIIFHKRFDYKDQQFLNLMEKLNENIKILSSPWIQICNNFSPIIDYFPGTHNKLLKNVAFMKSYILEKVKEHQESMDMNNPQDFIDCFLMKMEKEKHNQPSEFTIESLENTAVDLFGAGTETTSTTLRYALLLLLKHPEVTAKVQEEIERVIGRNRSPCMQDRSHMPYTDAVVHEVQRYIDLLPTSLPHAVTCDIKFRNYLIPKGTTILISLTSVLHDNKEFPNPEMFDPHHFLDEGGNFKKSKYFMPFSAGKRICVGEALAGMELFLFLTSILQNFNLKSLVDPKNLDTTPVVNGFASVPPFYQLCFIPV
Summary of the method: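 P450-Glo proluciferin substrate with CYP2C9 enzyme; 10 min RT preincubation, then NADPH regeneration 1 h at 37C; luciferin detection reagent 20 min RT, luminescence in relative luminescence units.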

[16] = biological target: Cytochrome P450 1A2 (Homo sapiens) (UniProt P05177); assay: Cytochrome P450 Family 1 Subfamily A Member 2 (CYP1A2) small molecule antagonists: luciferase reporter qHTS assay (AID 1671199); further: nearly all actives have a fitted effect of over 50% in size; further: potency means the concentration at half of the fitted maximal effect
Sequence of Cytochrome P450 1A2 (Homo sapiens) (P05177 whole entry, looked up): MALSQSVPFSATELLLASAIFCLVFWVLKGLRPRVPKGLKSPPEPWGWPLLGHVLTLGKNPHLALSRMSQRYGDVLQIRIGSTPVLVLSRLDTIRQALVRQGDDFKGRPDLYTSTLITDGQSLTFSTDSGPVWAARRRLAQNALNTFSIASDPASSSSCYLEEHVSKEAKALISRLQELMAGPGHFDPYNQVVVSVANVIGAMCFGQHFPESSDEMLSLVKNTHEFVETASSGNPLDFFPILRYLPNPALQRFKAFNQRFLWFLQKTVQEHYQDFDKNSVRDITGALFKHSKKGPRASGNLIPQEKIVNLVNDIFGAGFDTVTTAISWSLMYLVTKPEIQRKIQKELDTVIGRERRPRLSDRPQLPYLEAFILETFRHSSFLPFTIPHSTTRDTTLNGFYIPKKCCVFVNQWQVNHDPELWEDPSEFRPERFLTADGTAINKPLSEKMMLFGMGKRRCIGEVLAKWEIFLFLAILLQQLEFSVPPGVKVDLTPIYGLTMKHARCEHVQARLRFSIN
Summary of the method: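 Signal from luciferin formed by CYP1A2 from a proluciferin substrate is read as luminescence, expressed in relative luminescence units. Compounds sit with enzyme 10 min, NADPH-driven reaction runs 1 h, all at room temperature.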

[17] = Caspase-3/7 induction in CHO-K1 cells by small molecules, qHTS cell viability counter screen (AID 1346979); further: nearly all actives have a fitted effect of over 35% in size; further: potency means the concentration at half of the fitted maximal effect
Summary of the method: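 Cytotoxicity counter screen run in parallel with the caspase-3/7 assay: CHO-K1 cells, 16hr compound treatment at 37C, then CellTiter-Fluor for 1hr before fluorescence reading.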

Measured: Potency

CCc1c(C(=O)O)c(=O)cnn1-c1ccc(Cl)cc1
not listed: [17]
inactive: all other assays above

CCCC(C)CCC(C)=O (stereo unspecified)
not listed: [14]
inactive: all other assays above

COc1nccnc1CC(C)C
not listed: [16]
inactive: all other assays above

CC1(C)COCN1
not listed: [15] | [16]
inactive: all other assays above

O=C1OC(=O)c2cccc3cccc1c23
active: [12] 19.5 µM | [16] 35.9 µM
inactive: all other assays above

Cc1occc1SSc1ccoc1C
active: [15] 56.4 µM
not listed: [12] | [14] | [16] | [17]
inactive: all other assays above

O=c1cccc[nH]1
not listed: [11]
inactive: all other assays above

CCOCN(C(=O)CS(=O)(=O)O)c1c(C)cccc1CC
not listed: [14] | [15]
inactive: all other assays above

C=CC(=O)OCCC#N
active: [17] 61.5 µM
inactive: all other assays above

CC1CCCCN1CCCOC(=O)c1ccc(OC2CCCCC2)cc1 (stereo unspecified)
active: [13] 15.5 µM
not listed: [12] | [17]
inactive: all other assays above

O=C1OC(=O)c2ccc3c4c(ccc1c24)C(=O)OC3=O
inactive: all assays above

C=C(C)CCCC
not listed: [15]
inactive: all other assays above

O=C(O)CC(=O)O
active: [13] 71.2 µM | [16] 63.4 µM
not listed: [9]
inactive: all other assays above

CCCCCCCCCCCC(=O)N(CC)CC
active: [12] 21.7 µM | [15] 50.2 µM
not listed: [14] | [16]
inactive: all other assays above

O=Nc1ccc(NO)cc1
active: [17] 63.6 µM
not listed: [11] | [12] | [14]
inactive: all other assays above

CC(=O)c1ccccc1N
not listed: [11] | [13] | [14] | [15] | [16]
inactive: all other assays above

CCCC(=O)OCC(COC(=O)CCC)OC(=O)CCC
active: [15] 5.64 µM | [16] 28.3 µM
not listed: [14]
inactive: all other assays above

CCCCCCCC(=O)OCC
not listed: [11]
inactive: all other assays above

CC(C)(C)C1=CC(=O)C=C(C(C)(C)C)C1=O
not listed: [14] | [15] | [16]
inactive: all other assays above

O=CC1CC1
inactive: all assays above

NCCCC(O)(P(=O)(O)O)P(=O)(O)O
not listed: [12] | [13] | [14] | [15] | [16]
inactive: all other assays above

CCOC(OCC)C(=O)c1ccccc1
active: [16] 31.7 µM
not listed: [14]
inactive: all other assays above

CO[Si](CCCNCCNCCN)(OC)OC
not listed: [14]
inactive: all other assays above

O=C(O)CCCCCCC(=O)O
active: [13] 35.9 µM
not listed: [11] | [14] | [16]
inactive: all other assays above

NC(=O)c1ccccc1N
active: [14] 35.8 µM | [16] 31.9 µM
not listed: [13]
inactive: all other assays above

OCCN1CN(CCO)CN(CCO)C1
not listed: [13] | [14]
inactive: all other assays above

CCc1cccc(C)c1
inactive: all assays above

Cc1cnccn1
inactive: all assays above

SCCCCCCCCS
not listed: [11]
inactive: all other assays above

Cc1cc(C)c(C=O)c(C)c1
active: [12] 43.3 µM
not listed: [13] | [14] | [15]
inactive: all other assays above

C#CC(O)CCC (stereo unspecified)
not listed: [16]
inactive: all other assays above

O=C(O)c1cccc(Cl)n1
not listed: [13]
inactive: all other assays above

COc1cc(C(=O)NS(=O)(=O)c2ccccc2C)ccc1Cc1cn(C)c2ccc(NC(=O)OC3CCCC3)cc12
active: [15] 15.5 µM
not listed: [12] | [14]
inactive: all other assays above

CCC1CCCCC1
inactive: all assays above
